The sample as a whole holds a higher share of hits than the screen did.
Pf Dd2 inh: qHTS Primary assay for Inhibitors of Plasmodium falciparum Dd2 growth in vitro; P. falciparum Dd2 growth, SYBR Green, 72 h; Potency, µM (series often up to 28.9 µM), usual class: inhibitors; actives 4.3% (n = 120,000); active means well fitted inhibition curve with a large enough effect; further: nearly all actives have a fitted effect of over 65% in size
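Readout: SYBR Green fluorescence, 485 nm excitation, 535 nm emission, after ~16 h lysis at 37C. Before that, Dd2-infected red cells (2.5% hematocrit) grew 72 h with compound, 29 uM top final concentration.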
Numbers stand for hits; – = inactive; [ ] = dose if it differs, or a comment.

SMILES	Pf Dd2 inh
COc1ccc(CN2CCc3nc(C(C)C)nc(-c4ccc(O)cc4)c3CC2)cc1	2.2µM
COc1cccc(CSc2nc3cc(C(=O)NC4CCCC4)ccc3c(=O)n2Cc2ccccc2)c1	–
COCCOC1CCOC2(CCN(C(=O)c3nccc4ccccc34)CC2)C1 (configuration not stated)	–
Cc1noc(C)c1C(=O)N1CCC2(CC1)NCCc1c2[nH]c2ccccc12	–
Cc1ccc(NC(=O)c2cccc(N3CCCS3(=O)=O)c2)cc1C	–
Cn1c(=O)c2c(nc(SCC(=O)Nc3ccc(F)cc3F)n2Cc2ccccc2)n(C)c1=O	–
CCN1CCN(CCNC(=O)c2nnn3cc(-c4ccccc4)[nH]c(=O)c23)CC1	–
CCC(CC)CN1C[C@]23C=C[C@H](O2)C(C(=O)N(C)CCn2ccnc2C)C3C1=O (some centres not stated)	–
COc1ccc(CNc2cc3c(cn2)CN(C)CCN3C)cc1OC	–
Cc1ccc(CN2CC[C@H](CO)[C@H](NC(=O)c3cccnc3)C2)s1	–
CC1=C(c2ccc(Cl)cc2)S(=O)(=O)N=C1N1CCN(c2cccc(C(F)(F)F)c2)CC1	–
CNC(=O)N1CCC(C2CCN(C(=O)Cc3cccs3)C2)CC1 (configuration not stated)	–
O=C1CCN(S(=O)(=O)c2ccccc2)CCCN(Cc2ccc3[nH]ccc3c2)CCN1	11µM
Cc1c(C(=O)Nc2ccccc2Cl)oc2ccc(S(=O)(=O)N3CCCCC3)cc12	–
CCCCOc1ccc(C(=O)Nc2ccc3oc(-c4cccnc4)nc3c2)cc1	–
COc1ccc(CCc2nc3nccc(-c4cc(OC)c(OC)c(OC)c4)n3n2)cc1	–
O=C(Cc1ccccc1Cl)N1CCN(C(=O)c2nnn3c2COC(c2ccccc2)C3)CC1 (configuration not stated)	–
COC(=O)CNC(=O)N1c2ccccc2CC1c1nc(C(C)C)no1 (configuration not stated)	–[5.79 µM]
COc1cc(CN2CCOCC2)ccc1OCC(O)CN1CCSCC1 (configuration not stated)	–
CCOC(=O)C1(Cc2ccc(F)cc2)CCCNC1 (configuration not stated)	2.8µM
C[C@@H](c1ccccc1)N1C(=O)[C@@H]2CN(C(=O)c3ccccc3)CCN2C1=O	–
O=C1Cc2c(-c3ccsc3)n[nH]c2CN1Cc1ccccc1	5.62µM
O=C(CCS(=O)(=O)c1cc(Br)cc2c1N(C(=O)C1CC1)CC2)N1CCN(c2cccc(C(F)(F)F)c2)CC1	10µM
C[C@@H](NC(=O)C1=C[C@@H](NC(=O)NC2CCCCC2)[C@@H](O)[C@H](O)C1)C(N)=O	–
O=c1c2oc3ccccc3c2n(Cc2ccccc2)c(=O)n1Cc1ccc2c(c1)OCO2	–
SMILES	Pf Dd2 inh
Cc1cc(CN2CCN(c3cccc(C)c3C)CC2)cs1	–
CCc1ccc(-n2c(N3CCN(c4cccc(C)c4C)CC3)nc3ccccc3c2=O)cc1	11µM
CCn1cc(CN(C)C(=O)CCc2nc(-c3ccccc3OC)no2)cn1	–
COc1ccccc1OCCNC(=O)CC1CCOCC1	–
COc1ccc(-c2nc3scc(CCNC(=O)c4cc(OC)cc(OC)c4)n3n2)cc1	7.08µM
CN(C)CCNC(=O)c1ccc2nc(CCc3ccccc3)oc2c1	–
CC(C)c1ccc(N2C(=S)N[C@H]3[C@@H](O)[C@H](O)C[C@@H](C(=O)N(C)Cc4ccccc4)[C@H]32)cc1	13µM
COc1cccc(C2Cn3nnc(-c4nc(-c5ccc(OC(F)(F)F)cc5)no4)c3CO2)c1 (configuration not stated)	–
CN1CCN(c2ccc(-c3cc4c(ccn4C)c(C(=O)NCCC(N)=O)n3)cc2)CC1	–
CN(Cc1nccs1)Cc1cccn1C	–
CCN(CC)CCCNc1oc(-c2ccc(OC)cc2)nc1C#N	–
COc1cc(CNCc2cnn(C)c2C)ccc1OCC(O)CN1CCSCC1 (configuration not stated)	–
COc1ccc(/C=C\c2onc(C)c2S(=O)(=O)N2CCC(C(=O)Nc3cccc(C)c3C)CC2)cc1	2.82µM
C=CCCC(CN1CCCC1)Oc1cc(N2CCOCC2)ncn1 (configuration not stated)	–
Cc1nc2ncnn2c(C)c1CCC(=O)NCc1cccc(Cl)c1	–
O=C(CN1C(=O)NC2(CCOCC2)C1=O)Nc1ccc(F)cc1F	–
COc1ccc(C(=O)N2CCCC(n3cc(-c4nc(C)no4)nn3)C2)cc1OC (configuration not stated)	–
CCc1ccc(NC(=O)N2CC=C(c3c[nH]c4ccccc34)CC2)cc1	–
c1ccc(-c2cnc([C@@H]3COCCN3Cc3cccnc3)[nH]2)cc1	–
CCCCc1ccc(NC(=O)c2ccc(=O)n(Cc3cccc(C)c3)c2)cc1	–
COc1ccc(CN(C(=O)Nc2ccc(C)c(F)c2)C2CCN(C(C)=O)CC2)cc1	–
O=C1NC(=NC2CCCC2)C2(CCN([S+](=O)([O-])c3cccs3)C2)N1c1cc(F)cc(F)c1 (configuration not stated)	–
O=C(COc1ccc(F)cc1)Nc1ccccc1OCc1cc(=O)n2ccccc2n1	–
COCCN1CC2CN(C(=O)c3ccco3)CC(C1)O2	–
CC(=O)N1CCN(c2nc3c(s2)CC(C(=O)Nc2cc(F)cc(F)c2)CC3)CC1 (configuration not stated)	4.5µM
COC(=O)c1ccc(Cn2c(SCC(=O)Nc3ccc(F)cc3)nc3ccccc32)cc1	–
Oc1cccc(-c2cc(C[C@@H]3CC[C@H](O)[C@@H](CNC4CCC4)O3)no2)c1	–
COc1cccc(C(=O)NCC2(COc3ccccc3)C[C@@H](O)[C@@H](O)C2)c1 (some centres not stated)	–
